This passage reports outcome and AC50 results from PubChem BioAssay (EPA / NIEHS).

SMILES strings stand for the structures. Inconclusive results are not listed. Activity calls are given as the source filed them. How the source made its calls: active means hit-call score of the fitted dose curve at least 0.9, where 1 is the maximum; inconclusive means response in the unintended direction; inactive means score below 0.9.

The target of one experiment is Cellular tumor antigen p53 (Homo sapiens) (UniProt P04637). Nature of the experiment: TOX21_p53_BLA_p3_ratio: Tox21 HCT-116 p53 Agonism Beta-lactamase Assay, Ratio, Phase 3 (AID 2283596). In outline: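 Cells were seeded at 4000/well, rested 5 h at 37C, then dosed with DMSO compound solutions (217-fold dilution) for 16 h. CCF4-AM substrate was loaded for 2 h at room temperature, and the 460/530 nm emission ratio was fitted for gain of signal versus DMSO.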
Sequence of Cellular tumor antigen p53 (Homo sapiens) (P04637 whole entry, looked up): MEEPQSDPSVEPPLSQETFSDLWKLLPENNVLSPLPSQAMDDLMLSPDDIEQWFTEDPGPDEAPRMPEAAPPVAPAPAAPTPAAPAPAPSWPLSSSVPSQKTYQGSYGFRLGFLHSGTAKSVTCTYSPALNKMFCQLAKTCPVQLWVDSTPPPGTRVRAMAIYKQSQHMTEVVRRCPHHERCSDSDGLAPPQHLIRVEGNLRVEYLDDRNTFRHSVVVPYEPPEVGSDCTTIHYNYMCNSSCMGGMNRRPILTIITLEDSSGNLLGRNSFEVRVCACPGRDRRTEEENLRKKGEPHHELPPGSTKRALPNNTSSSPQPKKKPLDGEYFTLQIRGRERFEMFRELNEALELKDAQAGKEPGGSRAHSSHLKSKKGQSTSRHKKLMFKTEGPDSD
As to `CON=C(C(=O)N[C@@H]1C(=O)N2C(C(=O)O)=C(COC(N)=O)CS[C@H]12)c1ccco1`, the outcome was inactive.

With `C[C@H]1O[C@@H](n2cc(F)c(=O)[nH]c2=O)[C@H](O)[C@@H]1O`, the AC50 was 20.7 µM (active).

In the case of `O=C(O)c1cc(=O)c2c3nc4ccccc4oc-3cc(=O)c2[nH]1`, the outcome was inactive.

For the compound `CO[C@@]12[C@H](COC(N)=O)C3=C(C(=O)C(C)=C(N)C3=O)N1C[C@@H]1N[C@@H]12`, the AC50 was 3.24 µM (active).

With `CCN(CC)CCOc1ccc(-c2nc3cc(Cl)ccc3s2)cc1`, the outcome was inactive.

Turning to `Cc1c(Cl)cccc1Nc1ccccc1C(=O)O`, the AC50 was 21.1 µM (active).

Turning to `CO[C@H]1/C=C/O[C@@]2(C)Oc3c(C)c(O)c4c(O)c(cc(O)c4c3C2=O)NC(=O)/C(C)=C\C=C\[C@H](C)[C@H](O)[C@@H](C)[C@@H](O)[C@@H](C)[C@H](OC(C)=O)[C@@H]1C`, the outcome was inactive.

`COc1ccccc1N1CCN(CC(O)COc2cccc3ccccc23)CC1` (stereo not given): the result was inactive.

For the compound `CN(C)c1nc(N(C)C)nc(N(C)C)n1`, the result was inactive.

As to `NC(=O)c1ccccc1C(N)=O`, the result was inactive.

Turning to `OC[C@@H](O)[C@@H](O[C@@H]1O[C@H](CO)[C@H](O)[C@H](O)[C@H]1O)[C@H](O)[C@@H](O)CO`, the result was inactive.

Take `NCCS`: the result was inactive.

Turning to `CCCCCCCCCCCCCCC(=O)O`, the result was inactive.

As for `CCCCCCCCCCCCCCCCCC(=O)OC[C@@H](O)[C@H]1OC[C@H](O)[C@H]1O`, the outcome was inactive.

Consider `Cc1ccc2nc(N)[nH]c(=O)c2c1Sc1ccncc1`, for which the AC50 is 3.22 µM (active).

As to `COc1cccc2c1[C@@H]1CN(CCCCn3c(=O)[nH]c4c(sc5ncc(-c6ccccc6)nc54)c3=O)C[C@@H]1CO2`, the result was inactive.

For `CCOC(=O)C=CC(=O)O`, the outcome was inactive.

Take `O=C(Nc1ccc(Br)cc1)c1cc(Br)c(Br)s1`: the AC50 is 18.8 µM (active).

Take `CCC(C)(C)c1ccc(CC(C)CN2C[C@@H](C)O[C@@H](C)C2)cc1` (stereo not given in full): the outcome was inactive.

For the compound `O=C(O)COC(=O)Cc1ccccc1Nc1c(Cl)cccc1Cl`, the outcome was inactive.

In the case of `C=CC(=O)O`, the result was inactive.

As to `CCC(C)n1ncn(-c2ccc(N3CCN(c4ccc(OC[C@H]5CO[C@](Cn6cncn6)(c6ccc(Cl)cc6Cl)O5)cc4)CC3)cc2)c1=O` (stereo not given in full), the result was inactive.

For the compound `NCCCC[C@H](NC(=O)[C@@H]1CCCN1C(=O)[C@@H]1CSSC[C@H](N)C(=O)N[C@@H](Cc2ccc(O)cc2)C(=O)N[C@@H](Cc2ccccc2)C(=O)N[C@@H](CCC(N)=O)C(=O)N[C@@H](CC(N)=O)C(=O)N1)C(=O)NCC(N)=O`, the result was inactive.

With `C=C1/C(=C\C=C2/CCC[C@]3(C)[C@@H]([C@H](C)CCCC(C)(C)O)CC[C@@H]23)C[C@@H](O)C[C@@H]1O`, the AC50 is 25.4 µM (active).

`C=CCNC1=C2C[C@@H](C)C[C@H](OC)[C@H](O)[C@@H](C)/C=C(\C)[C@H](OC(N)=O)[C@@H](OC)/C=C\C=C(/C)C(=O)NC(=CC1=O)C2=O`: the AC50 is 0.19 µM (active).

`O[C@@H](CNC[C@H](O)[C@H]1CCc2cc(F)ccc2O1)[C@@H]1CCc2cc(F)ccc2O1`: the outcome was inactive.

On to `O=C(O)c1ccc(Cl)c(Cl)c1`, for which the result was inactive.

For `Cc1ccc(S(=O)(=O)NC(=O)NN2CC3CCCC3C2)cc1` (stereo not given), the result was inactive.

On to `Cn1cnc2c(F)c(Nc3ccc(Br)cc3Cl)c(C(=O)NOCCO)cc21`, for which the outcome was inactive.

Turning to `CC1=CC(C)(C)Nc2ccccc21`, the outcome was inactive.

On to `COc1cccc2c1C(=O)c1c(O)c3c(c(O)c1C2=O)C[C@@](O)(C(=O)CO)C[C@@H]3O[C@H]1C[C@H](N)[C@H](O[C@@H]2CCCCO2)[C@H](C)O1`, for which the AC50 was 7.49 µM (active).

Regarding `CC(C)COC(=O)COc1cc(Cl)c(Cl)cc1Cl`, the result was inactive.

Take `CCCCNc1cc(C(=O)O)cc(S(N)(=O)=O)c1Oc1ccccc1`: the outcome was inactive.

Take `Oc1ccc(Cl)c2cccnc12`: the outcome was inactive.

`Cc1cc(-c2ccc(N=Nc3cc(S(=O)(=O)O)c4ccccc4c3N)c(C)c2)ccc1N=Nc1cc(S(=O)(=O)O)c2ccccc2c1N`: the AC50 was 12.6 µM (active).

As to `CC1(C)C[C@@H]1C(=O)N/C(=C\CCCCSC[C@H](N)C(=O)O)C(=O)O`, the outcome was inactive.

As for `O[C@@H]([C@H](O)[C@H](O)CBr)[C@H](O)CBr`, the result was inactive.

Turning to `Cc1cc(O)c(C(C)C)cc1Cl`, the result was inactive.

For `Cc1cc(O)c2c(c1)O[C@@]1(C)CC[C@H]3C(C)(C)CCCC34CO[C@@H]2[C@H]41` (stereo not given in full), the concentration at half-maximal activity (AC50) is 43.7 µM (active).

In the case of `CN1[C@@H]2CC[C@H]1CC(OC(=O)C(O)c1ccccc1)C2` (stereo not given in full), the outcome was inactive.

Tested on in another experiment: not listed separately
Put plainly: TOX21_p53_BLA_p4_viability: Viability Assessment in the Tox21 HCT-116 p53 Agonism Beta-lactamase Assay, Phase 4 (AID 2283597).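 Further: hits lower the luminescence signal meaning cytotoxicity.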 In outline: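 Cytotoxicity as reduced cellular ATP (CellTiter-Glo luminescence, 30 min room temperature), measured in the same wells following the CCF4 FRET p53 reading. Human HCT-116 cells received compounds in DMSO (217-fold dilution) for 16 h.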
For the compound `CON=C(C(=O)N[C@@H]1C(=O)N2C(C(=O)O)=C(COC(N)=O)CS[C@H]12)c1ccco1`, the outcome was inactive.

As for `C[C@H]1O[C@@H](n2cc(F)c(=O)[nH]c2=O)[C@H](O)[C@@H]1O`, the call was inactive.

As for `O=C(O)c1cc(=O)c2c3nc4ccccc4oc-3cc(=O)c2[nH]1`, the compound was called inactive.

As to `CO[C@@]12[C@H](COC(N)=O)C3=C(C(=O)C(C)=C(N)C3=O)N1C[C@@H]1N[C@@H]12`, the result was inactive.

`CCN(CC)CCOc1ccc(-c2nc3cc(Cl)ccc3s2)cc1`: the half-maximal activity concentration (AC50) is 36.3 µM (active).

On to `Cc1c(Cl)cccc1Nc1ccccc1C(=O)O`, for which the AC50 was 10.2 µM (active).

With `CO[C@H]1/C=C/O[C@@]2(C)Oc3c(C)c(O)c4c(O)c(cc(O)c4c3C2=O)NC(=O)/C(C)=C\C=C\[C@H](C)[C@H](O)[C@@H](C)[C@@H](O)[C@@H](C)[C@H](OC(C)=O)[C@@H]1C`, the result was inactive.

With `COc1ccccc1N1CCN(CC(O)COc2cccc3ccccc23)CC1` (stereo not given), the AC50 was 23 µM (active).

Regarding `CN(C)c1nc(N(C)C)nc(N(C)C)n1`, the compound was classed as inactive.

Take `NC(=O)c1ccccc1C(N)=O`: the outcome was inactive.

`OC[C@@H](O)[C@@H](O[C@@H]1O[C@H](CO)[C@H](O)[C@H](O)[C@H]1O)[C@H](O)[C@@H](O)CO`: the result was inactive.

As for `NCCS`, the call was inactive.

`CCCCCCCCCCCCCCC(=O)O`: the compound was called inactive.

Take `CCCCCCCCCCCCCCCCCC(=O)OC[C@@H](O)[C@H]1OC[C@H](O)[C@H]1O`: the call was inactive.

Take `Cc1ccc2nc(N)[nH]c(=O)c2c1Sc1ccncc1`: the call was inactive.

In the case of `COc1cccc2c1[C@@H]1CN(CCCCn3c(=O)[nH]c4c(sc5ncc(-c6ccccc6)nc54)c3=O)C[C@@H]1CO2`, the AC50 was 43.3 µM (active).

As to `CCOC(=O)C=CC(=O)O`, the result was inactive.

Regarding `O=C(Nc1ccc(Br)cc1)c1cc(Br)c(Br)s1`, the AC50 is 19.5 µM (active).

As for `CCC(C)(C)c1ccc(CC(C)CN2C[C@@H](C)O[C@@H](C)C2)cc1` (stereo not given in full), the AC50 was 32.7 µM (active).

For the compound `O=C(O)COC(=O)Cc1ccccc1Nc1c(Cl)cccc1Cl`, the outcome was inactive.

For `C=CC(=O)O`, the call was inactive.

As to `CCC(C)n1ncn(-c2ccc(N3CCN(c4ccc(OC[C@H]5CO[C@](Cn6cncn6)(c6ccc(Cl)cc6Cl)O5)cc4)CC3)cc2)c1=O` (stereo not given in full), the compound was called inactive.

Regarding `NCCCC[C@H](NC(=O)[C@@H]1CCCN1C(=O)[C@@H]1CSSC[C@H](N)C(=O)N[C@@H](Cc2ccc(O)cc2)C(=O)N[C@@H](Cc2ccccc2)C(=O)N[C@@H](CCC(N)=O)C(=O)N[C@@H](CC(N)=O)C(=O)N1)C(=O)NCC(N)=O`, the call was inactive.

As for `C=C1/C(=C\C=C2/CCC[C@]3(C)[C@@H]([C@H](C)CCCC(C)(C)O)CC[C@@H]23)C[C@@H](O)C[C@@H]1O`, the half-maximal activity concentration (AC50) was 13 µM (active).

Regarding `C=CCNC1=C2C[C@@H](C)C[C@H](OC)[C@H](O)[C@@H](C)/C=C(\C)[C@H](OC(N)=O)[C@@H](OC)/C=C\C=C(/C)C(=O)NC(=CC1=O)C2=O`, the call was inactive.

As to `O[C@@H](CNC[C@H](O)[C@H]1CCc2cc(F)ccc2O1)[C@@H]1CCc2cc(F)ccc2O1`, the AC50 is 33.5 µM (active).

For the compound `O=C(O)c1ccc(Cl)c(Cl)c1`, the call was inactive.

As for `Cc1ccc(S(=O)(=O)NC(=O)NN2CC3CCCC3C2)cc1` (stereo not given), the result was inactive.

`Cn1cnc2c(F)c(Nc3ccc(Br)cc3Cl)c(C(=O)NOCCO)cc21`: the result was inactive.

On to `CC1=CC(C)(C)Nc2ccccc21`, for which the compound was called inactive.

With `COc1cccc2c1C(=O)c1c(O)c3c(c(O)c1C2=O)C[C@@](O)(C(=O)CO)C[C@@H]3O[C@H]1C[C@H](N)[C@H](O[C@@H]2CCCCO2)[C@H](C)O1`, the AC50 was 7.64 µM (active).

As to `CC(C)COC(=O)COc1cc(Cl)c(Cl)cc1Cl`, the outcome was inactive.

Consider `CCCCNc1cc(C(=O)O)cc(S(N)(=O)=O)c1Oc1ccccc1`, for which the result was inactive.

For `Oc1ccc(Cl)c2cccnc12`, the outcome was inactive.

As to `Cc1cc(-c2ccc(N=Nc3cc(S(=O)(=O)O)c4ccccc4c3N)c(C)c2)ccc1N=Nc1cc(S(=O)(=O)O)c2ccccc2c1N`, the call was inactive.

For `CC1(C)C[C@@H]1C(=O)N/C(=C\CCCCSC[C@H](N)C(=O)O)C(=O)O`, the result was inactive.

As to `O[C@@H]([C@H](O)[C@H](O)CBr)[C@H](O)CBr`, the compound was called inactive.

For `Cc1cc(O)c(C(C)C)cc1Cl`, the call was inactive.

Regarding `Cc1cc(O)c2c(c1)O[C@@]1(C)CC[C@H]3C(C)(C)CCCC34CO[C@@H]2[C@H]41` (stereo not given in full), the AC50 was 29.6 µM (active).

Consider `CN1[C@@H]2CC[C@H]1CC(OC(=O)C(O)c1ccccc1)C2` (stereo not given in full), for which the outcome was inactive.

By AC50 is commonly meant the concentration giving half of the maximal activity seen.
